Shn3 3UTR inh: reduction of Shn3 3'UTR firefly luciferase signal, primary screen, Schnurri-3 inhibitor project, cell-based, Clone20 osteoblasts, set 2; Clone20 osteoblast Shn3 3'UTR firefly luciferase, 24 h; inhibition, % at 12.5 µM; actives 0.52% (n = 360,000);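 active = mean inhibition of at least 75% with every replicate also reaching 75%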
KKLEB tox: cytotoxicity in KKLEB CF airway cells, primary screen, cytotoxicity control for CF NF-kB inhibitor project, cell-based, uHTS, fluorescence assay plates; KKLEB CF airway cells viability, ATPlite luminescence, overnight; hits give low values; cells stimulated with P. aeruginosa culture filtrate; activity change (cytotoxicity), % at 5 µM; actives 0.36% (n = 360,000);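 active = corrected activity change at or below -50% at 5 µM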
CF NFkB block: inhibitors of PAF-induced NF-kB signaling, primary screen, cell-based, GFP fluorescence, uHTS; KKLEB NF-kB-GFP reporter, GFP fluorescence overnight; inhibition, % at 5 µM; actives 0.86% (n = 360,000);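 active = at least 50% inhibition at 5 µM, scaled per plate between neutral and stimulator controls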;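 also: PAF is a Pseudomonas aeruginosa culture filtrate used as stimulus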
MITF TRPM1 inh: inhibitors of MITF-dependent TRPM1 promoter reporter, primary screen, cell-based, SK-MEL-5, single point, luciferase | inhibition, % at 12.5 µM | actives 0.83% (n = 330,000) | SK-MEL-5 TRPM1 promoter luciferase, 24 h;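 active = mean inhibition across replicates of 60% or more, whatever share of single replicates reaches that level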
Peg3 promoter: Peg3 promoter-driven luciferase inhibitors, primary screen, cell-based, HeLa, luciferase luminescence; HeLa PEG-Prom luciferase reporter, overnight; inhibition, % at 20 µM; actives 1.7% (n = 360,000); AID 588405, 2011;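 active = inhibition of at least 50% at 20 µM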
HIF-2a block: HIF-2a reporter inhibitors, primary screen, luminescence, 786-0 RCC cells. AID 624352, 2012. inhibition, % at 18.8 µM. actives 0.72% (n = 360,000). 786-0 RCC cells HIF-2a reporter, luciferase luminescence, overnight;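 active = inhibition of the luminescence signal of 40% or more relative to plate controls, in a single-dose primary screen at 18.75 µM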
Each line names hits and unclear results; the compound was inactive in the other large screens. An excerpt weighted towards active compounds, which were near 2.8% of everything screened.

C#CCOCCOCCOCCNc1nc(N2CCN(C(=O)CCCCCCCCCCNC(=O)[C@H](CO)n3cc(CCCSC)nn3)CC2)nc(N2CCN(C(=O)CCCCCCCCCCNC(=O)[C@H](CCCCN)n3cc(CCO)nn3)CC2)n1	none
CN(C)S(=O)(=O)c1cccc(NC(=S)Nc2cccc3cnccc23)c1	CF NFkB block 73.1
CCN1CCN(Cc2ccc(NC(=O)c3cc(NC(=O)c4cc(-c5ccc(OC)cc5)n[nH]4)cc(OC)c3)cc2C(F)(F)F)CC1	MITF TRPM1 inh 99
CCOC(=O)c1c(N)n(CCOC(=O)c2cccs2)c2nc3ccccc3nc12	CF NFkB block 50
Cc1ccc(NC(=O)c2cc(NC(=O)c3ccco3)ccc2N2CCOCC2)cc1	none
CC(C)NC(=O)C1(C)CSCC(=O)N1C1CCN(Cc2ccccc2)CC1 (configuration not stated)	none (no result: Shn3 3UTR inh, KKLEB tox, CF NFkB block, MITF TRPM1 inh, Peg3 promoter)
COc1ccc(/C=N/Nc2nc(C)c([N+](=O)[O-])c(N(C)c3ccccc3)n2)cc1OC	none
COc1cc2c(cc1OC)C(c1ccc(-c3ccc(Cl)c(Cl)c3)o1)=NCC2	Peg3 promoter 85.1
O=C1NC[C@H](CCCCN2C[C@H](Cc3ccc(O)cc3)N(CCC3CCCCC3)C(=O)C2=O)N(CCc2ccc(O)cc2)C1=O	none (no result: Shn3 3UTR inh, KKLEB tox, CF NFkB block, MITF TRPM1 inh, Peg3 promoter)
Cc1ccc(N2C(=O)C3C(C2=O)C2C=CC3C23CC3)c([N+](=O)[O-])c1 (configuration not stated)	none
CCOc1ncccc1C(=O)OCC(=O)Nc1cc(C(C)(C)C)ccc1OC	none
CCCC(=O)O[C@]1(C(=O)COC(C)=O)CC[C@H]2[C@@H]3C[C@H](F)C4=CC(=O)C=C[C@]4(C)[C@@]3(F)[C@@H](O)C[C@@]21C	CF NFkB block 63
COc1cccc(C(NC(C)=O)c2ccc3cccnc3c2O)c1 (configuration not stated)	MITF TRPM1 inh 83.5
COc1ccccc1-c1cc(C(F)(F)F)c(C#N)c(=O)[nH]1	none
C=CC[n+]1c(-c2ccc(C)cc2)csc1Nc1c(C)n(C)n(-c2ccccc2)c1=O	none
ClCc1nnc(-c2cc3c(s2)CCCC3)o1	Peg3 promoter 108
CN1CCN(c2ccc(NC(=S)NC(=O)c3cccc4ccccc34)cc2)CC1	MITF TRPM1 inh 64, Peg3 promoter 69
COc1cc(C=O)ccc1OC(=O)c1cccnc1	none
S=C(Nc1cccnc1)Nc1cccc2cnccc12	none
OCCN1CCN(CC(O)COc2ccc(C34CC5CC(CC(C5)C3)C4)cc2)CC1 (configuration not stated)	Peg3 promoter 114
CN(C)C=Nc1ncc2c3ccccc3n(CCN(C)C)c2c1C#N	none
CC(C)(CNC(=O)c1ccc(-c2cccc(C(F)(F)F)c2)o1)N1CCOCC1	none
CN(CC(=O)Nc1ccccc1Cl)C(=O)c1cccc(S(=O)(=O)N2CCN(c3ccc(F)cc3)CC2)c1	Shn3 3UTR inh 88
CCOC(=O)c1c(NC(N)=O)sc(C)c1C	none
Cc1ccccc1C(=O)N1CCC[C@H]1C(=O)N1CCC[C@H]1C(=O)NCc1ccccn1	none (no result: Shn3 3UTR inh, KKLEB tox, CF NFkB block, MITF TRPM1 inh, Peg3 promoter)
COc1ccc([C@@]23Oc4cc(OC)cc(OC)c4[C@]2(O)[C@H](O)[C@H](C(=O)N(C)C)[C@H]3c2ccccc2)cc1	Shn3 3UTR inh 91.1, CF NFkB block 59.6, MITF TRPM1 inh 66.2, Peg3 promoter 96.8, HIF-2a block 55.7
CC(C)C(=O)NC(c1ccccc1)c1cc([N+](=O)[O-])c2cccnc2c1O (configuration not stated)	none
CCC(C)n1ncn(-c2ccc(N3CCN(c4ccc(OCC5COC(Cn6cncn6)(c6ccc(Cl)cc6Cl)O5)cc4)CC3)cc2)c1=O (configuration not stated)	CF NFkB block 63
O=C(Nc1ccc(S(=O)(=O)Nc2nccs2)cc1)c1ccccc1OC(F)F	none
N#Cc1c(Cl)nsc1NC(=O)c1ccccc1	CF NFkB block 52
CC1CCN(S(=O)(=O)c2ccc3c(c2)N(CC(=O)NCCCN2CC(C)CC(C)C2)C(=O)CS3)CC1 (configuration not stated)	none
COC(=O)C1=C/C=C\CN(C(c2ccccc2)c2ccccc2)/C=C\1C(=O)OC	none (no result: MITF TRPM1 inh)
COc1ccc(CNCCC(c2ccc(OC(C)C)cc2)c2ccccc2OC)cc1OC (configuration not stated)	MITF TRPM1 inh 66.2, Peg3 promoter 87.3
O=C(c1ccncc1)N1CCc2ccccc2C1	none
CCOC(=O)C(=O)Nc1ncc(Cl)s1	none
COc1ccc(Cl)cc1C(=O)Nc1nc2ccccc2[nH]1	KKLEB tox -52
COC(=O)CCCn1c(C)cc(C(=O)CCl)c1C	Peg3 promoter 51
O=[N+]([O-])c1ccc(NC(c2ccccc2)c2ccc3cccnc3c2O)cc1 (configuration not stated)	Shn3 3UTR inh 91.1, MITF TRPM1 inh 74.1, Peg3 promoter 57.7
CCN1CCN(c2cc(N3CCN(C(=O)c4ccco4)CC3)c3c4c(onc24)-c2ccccc2C3=O)CC1	MITF TRPM1 inh 89
CCOc1ccc(-c2cc(C(=O)N3CCN(c4ccccn4)CC3)c3ccccc3n2)cc1	KKLEB tox -68
Cc1ccc(S(=O)(=O)CCC(=O)OCC(=O)Nc2cc(S(=O)(=O)N3CCOCC3)ccc2C)cc1	Shn3 3UTR inh 88
Cc1ccc2[nH]c(O)c(N=NC(N)=S)c2c1	none
CCCCN(CC)CCNC(=O)c1cc2c(-c3ccc(Cl)cc3)nn(C)c2s1	MITF TRPM1 inh 68, Peg3 promoter 103
CCc1ccc(S(=O)(=O)/N=C2/C=C(Sc3ncn[nH]3)C(=O)c3ccccc32)cc1	Shn3 3UTR inh 98.0, CF NFkB block 80.6, MITF TRPM1 inh 70.0, Peg3 promoter 102.0, HIF-2a block 89.0
CC(C)(C)OC(=O)NCc1ccc(CNC(=O)c2nc[nH]c2C(=O)NCc2ccccc2)cc1	none
O=C1Nc2ccccc2/C1=C\C(=O)c1ccccc1	Peg3 promoter 65.1
COc1cccc(C(=O)/C=C/c2ccc(N3CCCCC3)c([N+](=O)[O-])c2)c1	Peg3 promoter 66
COc1cc2c(cc1OC)C1=C(C#N)CC/C(=N\S(=O)(=O)c3ccccc3)N1CC2	none (no result: MITF TRPM1 inh)

Bioassay records from PubChem.
